Compound activity (PubChem)
Only a selection was taken, and hits are over-represented in it overall.
IL-1B inflam inh – qHTS for Inhibitors of Inflammasome Signaling: IL-1-beta AlphaLISA Primary Screen; THP-1 LPS/ATP IL-1B secretion, AlphaLISA, 16 h; active compounds read low; activity change, % at 57.5 µM; actives 4.7% (n = 360,000); AID 743279, 2014; in the data active means activity change below about -50%; inconclusive means mostly about -30% to -49%
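THP-1 cells pretreated 1 hr with compounds (up to 57.5 uM final), then stimulated with LPS (250 ng/mL final) plus ATP (1.25 mM final); secreted IL-1B measured by AlphaLISA after 16 hr, decreased signal indicating inhibition.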
HT1080NT lethal – qHTS for induction of synthetic lethality in tumor cells producing 2HG: qHTS for the HT-1080-NT fibrosarcoma cell line; HT-1080-NT fibrosarcoma viability, CellTiter-Glo ATP luminescence, 48 h; Potency, µM (top dose mostly 46.1 µM), for the others: at the top dose activity, negative = less viability, actives largely listed as cytotoxic; actives 1.6% (n = 360,000);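 further: NT is the 2HG producing partner of a matched IDH1 knockdown line; potency means the concentration at half of the fitted maximal effect; 0% = DMSO-treated cells and -100% = media-only wells without cells; nearly all actives have a fitted effect of over 55% in size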
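Toxicity toward the 2HG-producing NT line was scored as %Activity, normalised to DMSO and no-cell wells, from CellTiter-Glo luminescence after 48 hours' treatment.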
TDP1 cell CPT – qHTS for Inhibitors of human tyrosyl-DNA phosphodiesterase 1 (TDP1): qHTS in cells in presence of CPT; chicken DT40 Tdp1-/-;hTDP1 cells + 20 nM CPT, ATP luminescence, 48 h; Potency, µM (highest dose often 46.2 µM), inactives show at the top dose activity change, negative = growth inhibition, hits mostly inhibitors; actives 12% (n = 420,000); further: potency means the concentration at half of the fitted maximal effect; nearly all actives have a fitted effect of over 55% in size
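Cell growth measured by CellTiter-Glo luminescence after a minimum 48 h, 37 C compound exposure with 20 nM CPT in Tdp1-knockout DT40 cells stably expressing hTDP1, seeded 400/well; qHTS titration format.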
12-LOX inh – Primary qHTS assay for inhibitors of human arachidonate 12S-lipoxygenase (ALOX12): Round 2; Polyunsaturated fatty acid lipoxygenase ALOX12 (Homo sapiens), P18054; purified 12hLO, xylenol orange hydroperoxide absorbance; Potency, µM (doses to about 108 µM), for inactives: at the highest dose activity change, negative = inhibition, actives largely listed as inhibitors; actives 1.1% (n = 580,000); AID 1671190, 2021; further: potency means the concentration at half of the fitted maximal effect
Target sequence (P18054 whole entry, looked up): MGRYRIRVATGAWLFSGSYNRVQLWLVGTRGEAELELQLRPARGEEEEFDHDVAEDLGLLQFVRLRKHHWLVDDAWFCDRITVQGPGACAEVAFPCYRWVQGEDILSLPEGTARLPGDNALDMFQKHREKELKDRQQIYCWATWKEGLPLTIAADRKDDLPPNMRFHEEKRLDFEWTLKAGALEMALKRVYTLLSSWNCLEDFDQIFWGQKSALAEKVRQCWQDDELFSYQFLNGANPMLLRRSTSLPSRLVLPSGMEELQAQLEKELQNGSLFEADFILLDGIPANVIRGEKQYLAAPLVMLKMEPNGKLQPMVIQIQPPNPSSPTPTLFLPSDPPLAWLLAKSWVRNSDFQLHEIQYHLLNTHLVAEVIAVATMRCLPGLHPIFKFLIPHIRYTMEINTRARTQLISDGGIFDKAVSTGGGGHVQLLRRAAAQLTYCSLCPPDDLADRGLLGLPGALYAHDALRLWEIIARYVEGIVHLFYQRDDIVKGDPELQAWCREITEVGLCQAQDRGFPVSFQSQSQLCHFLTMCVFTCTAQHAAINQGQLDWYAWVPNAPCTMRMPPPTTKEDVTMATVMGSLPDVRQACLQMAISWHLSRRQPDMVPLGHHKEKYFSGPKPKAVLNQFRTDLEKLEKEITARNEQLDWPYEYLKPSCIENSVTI
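Hydroperoxide product was detected by ferrous iron/xylenol orange as the 573 to 405 nm absorbance ratio. Arachidonic acid at 40 uM (final) was turned over for 30 min at room temperature by 150 nM human 12hLO, pH 7.0 Hepes buffer, after 15 min compound preincubation.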
HT1080 IDH1KD tx – qHTS for induction of synthetic lethality in tumor cells producing 2HG: qHTS for the HT-1080-IDH1KD cell line; HT-1080 IDH1 knockdown viability, ATP luminescence, 48 h; AID 686971, 2013; Potency, µM (top dose mostly 46.1 µM), without a hit: top-dose activity, negative = toxicity, hits mostly cytotoxic; actives 2% (n = 360,000);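 further: potency means the concentration at half of the fitted maximal effect; 0% = DMSO wells and -100% = cell-free medium wells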
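HT-1080-IDH1KD cells (IDH1 knocked down), 750/well in RPMI with 5% FBS, treated with compound 48 h at 37 degrees C. Viability by CellTiter-Glo luminescence, normalised to DMSO and no-cell wells; concentration-response curves classed.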
DT40 TDP1 no CPT – qHTS for Inhibitors of human tyrosyl-DNA phosphodiesterase 1 (TDP1): qHTS in cells in absence of CPT | actives 15% (n = 420,000) | Potency, µM (series often up to 46.2 µM), without a hit: top-dose activity change, negative = growth inhibition, usual class: inhibitors | DT40 Tdp1-/- hTDP1 cells, no CPT, ATP luminescence, 48 h; further: potency means the concentration at half of the fitted maximal effect; nearly all actives have a fitted effect of over 55% in size
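Camptothecin absent (DMSO only). Human TDP1-complemented DT40 knockout cells, 400 cells/well, 37 °C for minimum 48 hr; ATP measured via CellTiter-Glo, 30 min dark incubation, luminescence.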
* marks the source's active call; other numbers are inactive results; ? = inconclusive; nt = no result shown; [ ] = remark or other dose. Unless noted, the call rests on the fitted dose curve; in most records, active means well fitted curve in the direction sought with a large enough effect; inconclusive means small, poorly fitted or top-dose-only effect, or another doubt; inactive means no such curve, though single readings can be large; an effect the other way counts as inactive or inconclusive. Unless noted, on the % scale 0 is the no-effect control and ±100 the full control effect.

SMILES	IL-1B inflam inh	HT1080NT lethal	TDP1 cell CPT	12-LOX inh	HT1080 IDH1KD tx	DT40 TDP1 no CPT
Cc1ccc(-c2nnc(CCC(=O)N(C)Cc3nccs3)o2)s1	-8	11%	4%	?	0%	21µM*
Cc1ccc(CNC(=S)Nc2ccc(NS(=O)(=O)c3ccc(C)cc3)cc2)cc1	0	-29%	?	?	?	23µM*
COc1cc(C(=O)NCCSc2ccccc2)cc(OC)c1OC	15	3%	-3%	11%	-3%	?
CCc1ccc(NC(=O)CSc2nccn2C2CCCC2)cc1	nt	nt	18µM*	-24%	nt	?
O=C(CN1CCCC1c1ccc2c(c1)OCCCO2)Nc1cccc(Cl)c1Cl (configuration not stated)	nt	nt	nt	-21%	nt	nt
O=S(=O)(Cc1ccccc1)N1CCC(c2nc(CCOc3ccc(F)cc3)no2)C1 (configuration not stated)	nt	nt	nt	35%	nt	nt
O=C(Nc1ccc(CN2CCS(=O)(=O)CC2)cc1)c1ccc(C(F)(F)F)cc1	-20	?	?	5%	-25%	21µM*
O=C(Nc1cccc(C(=O)NC2CCCC2)c1)c1ccccc1	?	-5%	?	143%	-11%	?
Cc1nc(-c2ccc(CNC(=O)c3ccccn3)s2)cs1	nt	nt	nt	-2%	nt	nt
O=C(Cn1cnc2c(nnn2Cc2ccc(F)cc2)c1=O)N1CCCCCC1	nt	nt	nt	3%	nt	nt
Cc1cc(C)nc(/N=C(\N)Nc2ccc(OCc3ccccc3)cc2)n1	-93*	18µM*	12µM*	?	?	12µM*
COc1cc(NC(=S)NCc2cccs2)cc(OC)c1	-9	8%	?	?	12%	?
CC1=C(C(=O)N2CCN(c3cccc(C)c3C)CC2)C2(CCCCC2)OC1=O	nt	nt	21µM*	?	nt	21µM*
O=C(NCc1ccccn1)c1c(-c2ccccc2)sc2ccccc12	81	0%	23µM*	-2%	3%	?
Cc1ccc(CN2C(=O)[C@@H]3C[C@@H](O)CN3C3(CN(C4CCOCC4)C3)C2=O)o1	nt	nt	nt	3%[176 µM]	nt	nt
CCc1ccc(CSc2nc(-c3ccccc3OC)nc3c2Cc2c(CO)cnc(C)c2O3)cc1	nt	nt	?	-15%	nt	?
Cc1ccc(-c2ccc(=O)n(C(C)C(=O)Nc3ccccc3C)n2)cc1 (configuration not stated)	nt	nt	nt	-7%	nt	nt
COc1ccc(NC(=O)CN2C(=O)/C(=C3\SC(=S)N(C4CCS(=O)(=O)C4)C3=O)c3ccccc32)cc1 (configuration not stated)	?	1%	9.2µM*	?	?	18µM*
COc1ccc(OC)c(-c2csc(N(Cc3ccco3)C(=O)c3ccco3)n2)c1	5	-4%	?	1%	?	21µM*
O=[N+]([O-])c1ccc(CNc2cccc(F)c2)s1	-52*	-24%	5%	?	-4%	-28%
COc1ccc(CNC(=O)c2cc3cccc4c3n2CC(C)S4)c(OC)c1 (configuration not stated)	nt	nt	9.2µM*	-13%	nt	5.2µM*
CCCn1nnc(NCc2c(F)cccc2Cl)n1	nt	nt	nt	4%	nt	nt
Fc1ccccc1N=C1NN=C(c2ccccc2)CS1	-90*	13µM*	?	-2%	?	?
COCCNc1nc(Nc2ccc(C#N)cc2)c2sccc2n1	73	?	21µM*	14%	0%	16µM*
O=[S+]1([O-])NC2(CCCN(Cc3cncs3)C2)CNc2ccccc21 (configuration not stated)	nt	nt	nt	7%	nt	nt
SMILES	IL-1B inflam inh	HT1080NT lethal	TDP1 cell CPT	12-LOX inh	HT1080 IDH1KD tx	DT40 TDP1 no CPT
Cc1ccc(-c2ccc(C(=O)Nc3ccccc3)o2)c2ccccc12	-10	-6%	?	-18%	-12%	?
Cc1ccc(C(=O)/C=C/N(C)C)cn1	21	17%	8%	0%	9%	-24%
COc1ccccc1CC(=O)NCCn1cccc1-c1nc(-c2ccccc2)no1	nt	nt	nt	74%	nt	nt
Fc1cc(Cl)ccc1Nc1nc(NCc2ccccc2)nc2ccsc12	-15	0%	12µM*	?	-16%	9.2µM*
CCOc1ccc(C(=O)NCCc2sc(-c3ccc(C)cc3)nc2C)cc1	nt	nt	23µM*	-17%	nt	?
Cc1cc(C2CC(C(=O)NCCc3ccccc3)CN(C(=O)NC(C)C)C2)ccc1F (configuration not stated)	nt	nt	nt	30%	nt	nt
O=[N+]([O-])CC(c1ccc(F)cc1)c1c[nH]c2ccccc12 (configuration not stated)	0	?	7.3µM*	-15%	?	6.5µM*
Cc1ccccc1Nc1cc(C)c2ccccc2n1	nt	nt	nt	4%	nt	nt
Cc1cnc2c(S(=O)(=O)N3CCN(C)CC3)cccc2c1	nt	nt	nt	13%	nt	nt
Nc1cc(=O)[nH]n1C1CCCCCC1	nt	nt	nt	-22%	nt	nt
CS(=O)(=O)N1CCc2cc(-c3csc(NCC4CCCO4)n3)ccc21 (configuration not stated)	-68*	0%	-25%	23%	1%	-27%
CCOc1ccc(-c2noc(CSc3nnc(Cc4ccccc4)n3-c3ccc(F)cc3)n2)cc1	nt	nt	?	-2%	nt	?
CCOc1ccc(NC(=O)c2nc3ccccc3nc2N2CCOCC2)cc1	nt	nt	nt	-18%	nt	nt
Cc1ccc(S(=O)(=O)N2C[C@H]3n4c(=O)ccc(=O)n4C[C@H](OC(=O)Nc4cccs4)[C@@]3(O)C2)cc1	-79*	?	?	?	-30%	?
CCN(CC)/C(Sc1ccccc1)=C(\C(Cl)=C(Cl)Cl)[N+](=O)[O-]	-89*	27%	?	-18%	15%	?
